Hit rate of the full screen: of about 360,000 compounds, about 17,000 (4.7%) were called active. Roughly 5% stayed inconclusive and do not appear here. Shown is part of a subset that was picked to be rich in actives. Values without a mark were called inactive. Cut-off read from the data, not from the text of the source: active = activity change below about -50%; inconclusive = mostly about -30% to -49%; inactive = weaker than that.
Assay: qHTS for Inhibitors of Inflammasome Signaling: IL-1-beta AlphaLISA Primary Screen
Conditions: THP-1 LPS/ATP IL-1B secretion, 16 h; at 57.5 µM, stronger effect = lower value
From the text: Inflammasomes are a set of intracellular multi-protein complexes that enable autocatalytic activation of inflammatory caspases and drive the innate immune response to counter harmful agents. […] A qHTS assay, based on AlphaLISA technology, was developed to screen the Molecular Libraries Small Molecule Repository (MLSMR) to look for novel inflammasome inhibitors. The assay detects IL-1B using AlphaLISA anti-IL-1B acceptor and donor beads. A decreased emission signal, indicating reduced IL-1B secretion, is the desired outcome for this assay. NIH Chemical Genomics Center [NCGC] NIH Molecular Libraries Probe Centers Network [MLPCN] MLPCN Grant: MH095513 Assay Provider: Shyam Biswal Ph.D., Johns Hopkins University Immunity. 2012 Jul 27;37(1):85-95. PMID: 22819042 [2] Curr Pharm Des. 2012;18(16):2320-8. PMID: 22390695
Three microliters containing 3000 THP-1 cells were dispensed into the wells of solid, white, tissue culture treated Greiner 1,536-well plates. Library compounds and positive control, Glyburide, were pin-transferred (23 nL) by a Kalypsys pin-tool equipped with a 1,536-pin array, resulting in final compound concentration ranges of 2.5 nM to 57.5 uM. After 1 hr of cell culture incubation (37 °C, 5% CO2), 1 microL of 1 microg/mL lipopolysaccharide (250 ng/mL, final) and 5 mM ATP (1.25 mM, final) were added to stimulate the cells. After 16 hr of cell culture incubation with the compounds, 1.5 uL of anti-IL-1B acceptor beads (6 ug/mL, final) and biotinylated antibody (0.6 nM, final) were added to the plate, followed by a 1 hr incubation at ambient temperature. To detect the secreted IL-1B, 1.5 uL of AlphaLISA SA-Donor beads (24 ug/mL, final) were added, followed by 30 min of incubation in the dark at ambient temperature. The AlphaLISA signal was read by a PerkinElmer EnVision plate reader with an ultrasensitive luminescence detector and 1536 Plate HTS AlphaScreen aperture (excitation of 680nm and emission of 615nm).
% is set by controls: 0 for no effect and ±100 for the full control effect.

Compound	activity change
CC1(C(=O)NS(=O)(=O)c2ccccc2Cl)CCN1C(=O)c1cccc(F)c1 (stereo unspecified)	22.3%
COc1ccc(C(=O)NCCNc2ccc([N+](=O)[O-])cn2)cc1	40.6%
Fc1ccccc1/C=N/Nc1cc(N2CCCCC2)ncn1	-12%
Cc1nc2ccc(C(=O)N(C)CC3CCCN(CCc4ccc(Cl)cc4)C3)cc2[nH]1 (stereo unspecified)	8.01%
CSC1=NCCN1C(=O)c1ccc(S(=O)(=O)N2CCOCC2)cc1	2.64%
CCN1C(=O)N[C@@H](c2ccccc2)C(C(=O)OC)=C1C	15%
COc1ccc(/C=C2/C(=O)OCc3cc(OC)c(OC)cc32)c(OC)c1	-74.3% (active)
COc1ccc(CN2C[C@H]3CON(C)[C@H]3C[C@H]2c2ccc(-c3cccc(F)c3)cc2)cc1	11.4%
COc1ccc(C2NC(=O)c3ccccc3N2)cc1 (stereo unspecified)	-24.2%
CN(C(=O)CN1C(=O)S/C(=C\c2ccccc2F)C1=O)C1CCS(=O)(=O)C1 (stereo unspecified)	-16.9%
CCn1cc(CN2CCCC(CNS(=O)(=O)Cc3ccccc3)C2)cn1 (stereo unspecified)	7.8%
CC1C(=O)N(Cc2cn(Cc3ccco3)nn2)CCS(=O)(=O)N1Cc1ccc(-c2cccc(CO)c2)cc1 (stereo unspecified)	-17.1%
CCC1CCCCN1C(=S)NC(=O)c1ccco1 (stereo unspecified)	-6.58%
O=C(NCc1ccccn1)[C@@H]1CCCN1C(=O)[C@@H]1CCCN1C(=O)c1ccccc1	0%
COc1cc(CCN=Cc2ccccc2O)c([N+](=O)[O-])cc1OC	13.4%
CC[C@@]12C(=O)N(c3ccccc3)C(=O)N1[C@H](c1ccc(Br)cc1)[C@@H]1C(=O)N(C(C)(C)C)C(=O)[C@@H]12	12%
O=C(COc1ccc(Br)cc1F)NCC1(N2CCCCC2)CCCCC1	-9.53%
CCC1Nc2ncnc(N3CCN(c4ccccc4)CC3)c2N(Cc2ccc(Cl)cc2)C1=O (stereo unspecified)	-19.1%
O=C(CN1CCSCC1)N/N=C/c1ccc(F)cc1	-9.62%
Cc1ccc(CC2(C)C(=O)Nc3ccc(OC(F)(F)F)cc32)cc1 (stereo unspecified)	-8.4%
CCOC(=O)C=Cc1ccc(C(=O)OCC)[nH]1	12.1%
CCCc1nnc(NC(=O)CCC(=O)N2CCN(S(=O)(=O)c3ccc(OC)cc3)CC2)s1	-1.97%
CCOC(=O)c1nnn(-c2nonc2-n2cccc2)c1CN1CCOCC1	9.61%

Compound	activity change
O=C(CN1C(=O)NC2(CCCCCCC2)C1=O)NCc1ccc(F)cc1	-15.9%
COc1cccc(CN(C)C(=O)CC23CC4CC(CC(C4)C2)C3)c1OC	-55.8% (active)
CC(=O)NC(c1ccccc1)c1nc(-c2cccc(C(C)C)c2)cs1 (stereo unspecified)	-14.5%
CCOC(=O)[C@]12CCCC=C1N(Cc1ccc3c(c1)OCO3)C(=O)[C@H](CC(=O)NCc1cccs1)C2	0%
COCCNC(=O)C1CCCN(Cc2ccccc2Cl)CC1 (stereo unspecified)	21.5%
CCc1nc2ccc(C(=O)NC3CCN(Cc4ccccc4)CC3)cn2c1N(C)CCN1CCOCC1	-15.7%
COc1ccccc1-n1nnnc1S(=O)(=O)Cc1ccc(Cl)cc1	-119% (active)
CCC(c1nnnn1Cc1ccccc1)N(Cc1cc2cc(OC)ccc2[nH]c1=O)CC1CCCO1 (stereo unspecified)	0%
CC(C)(C(=O)N1CCC1(C)C(=O)NS(=O)(=O)c1ccc(Br)cc1)c1ccccc1 (stereo unspecified)	17%
Cn1cnnc1SCC(=O)Nc1ccc(N2CCOCC2)cc1	19.7%
CCOC(=O)/C(=N\Nc1ccccc1[N+](=O)[O-])c1csc(Nc2ccccc2)n1	1.73%
CCC(NC(=O)C1CCCC1)c1ccc(C)cc1 (stereo unspecified)	31.4%
O=C(Nc1ccc(F)cc1)Nc1nnc([C@H]2C[C@H](O)[C@@H](CO)O2)s1	-12.8%
CC1Cc2ccccc2N1S(=O)(=O)c1cccc(C(=O)NCC(c2ccco2)N2CCCC2)c1 (stereo unspecified)	-6.87%
O=C(CCc1ccccc1)Nc1ccc(NC(=O)C2CCCCC2)nc1	-9.78%
O=C(Cc1ccc(-c2ccccc2)cc1)NC(c1ccccc1)c1ccccc1	18.8%
COc1ccc(C(C)=O)cc1CN1C(=O)NC2(CCCCC2C)C1=O (stereo unspecified)	-5.22%
O=C(COc1ccc2ccccc2c1)N1CCN(C(=O)c2cccs2)CC1	-11.7%
CCN(CC)C(=O)C1CCCN(Cc2cccc(Cl)c2)C1 (stereo unspecified)	-7.01%
Cc1ccc(Cn2c(C)c3cnn(CC(=O)NCCN4CCOCC4)c(=O)c3c2C)cc1	-4.12%
CCCCC[C@@H]1C=C(C(=O)OCC)[C@H](c2ccccc2)N1S(=O)(=O)c1ccc(C)cc1	37.3%
COc1ccc(CCN2C(=O)C(C)=C(C)C2=O)cc1OC	-6.73%
O=C(Cc1ccc(S(=O)(=O)N2CCOCC2)s1)NCCOc1ccccc1F	6.24%

Compound	activity change
Cc1nc2nc3c(cn2n1)C(=O)CC(c1ccccc1)C3 (stereo unspecified)	20.9%
Clc1ccc2nc(-c3ccccc3)nc(C(Cl)Cl)c2c1	42.9%
c1ccc2c(c1)nnn2-c1ccncc1	-56.6% (active)
CN1OC[C@@H]2CN(C(=O)c3ccc(-c4ccccc4)cc3)[C@H](c3ccc(-c4cccc(F)c4)cc3)C[C@@H]21	56.8%
O=C(c1cc(COc2ccc(F)c(F)c2)on1)N1CCOCC1	-28.7%
O=S1(=O)CC(N2CCN(Cc3ccccc3F)CC2)CN1Cc1cn(Cc2ccccc2)nn1 (stereo unspecified)	14%
O=C(COC(=O)Cn1cnc2ccccc2c1=O)NCC12CC3CC(CC(C3)C1)C2	-52.9% (active)
CCN1/C(=C/c2ccc3ccc(C)cc3[n+]2CC)Sc2ccccc21	-101% (active)
COc1ccc(/C=C/C(=O)Nc2c(C)nn(C)c2C)cc1COc1ccc(Br)cc1	-24.2%
CN1CCN(C2Cc3ccc(Cl)cc3Sc3ccc(F)cc32)CC1 (stereo unspecified)	-63.5% (active)
O=C(CC[C@H]1O[C@@H](n2ccc(=O)[nH]c2=O)[C@H](O)[C@@H]1O)N[C@H](Cc1ccccc1)C(=O)NCCCN1CCCC1=O	15.8%
COc1cc(C(=O)NNC(=O)CN2C(=O)NC3(CCCC3)C2=O)cc(OC)c1OC	-7.47%
NC1=NC(=O)C2(COC(c3ccccc3Cl)OC2)S1 (stereo unspecified)	-5.39%
Cc1ccc(C)c(NC(=S)NNC(=O)c2csc(C)c2)c1	12.4%
COC(=O)c1ccc2nc(-c3ccccc3)c(Cc3ccc(OC)cc3C)n2c1	-3.04%
O=C(CNC(=O)c1cc(S(=O)(=O)N2CCOCC2)ccc1N1CCCC1)Nc1ccc(F)c(F)c1	-54% (active)
Cc1cccc(NC(=O)c2nc(S(=O)(=O)Cc3ccccc3)ncc2Cl)c1	-103% (active)
COc1ccccc1/C=C1\SC(=O)N(CCC(=O)N(C)C2CCS(=O)(=O)C2)C1=O (stereo unspecified)	-15.1%
CCc1c(-c2ccc(F)cc2)ncn1Cc1cccc(-c2ccccc2)c1	4.55%
COc1ccc(NC(=O)c2cc(-c3ccc(C)o3)nc3ccccc23)cc1	-5.74%
CCn1c(=S)[nH]c2cc(S(=O)(=O)N3CCOCC3)ccc21	46.6%
CC(C(=O)NCC1CCCCC1)N(C)Cc1cccc(Cl)c1 (stereo unspecified)	-16.9%
O=C(Nc1cccc(-c2nc3ncccc3o2)c1)c1ccco1	-57% (active)

Compound	activity change
COc1ccc(Cl)cc1-c1cc(C(=O)Nc2cc(OC)c(OC)c(OC)c2)[nH]n1	-10.3%
Cc1cc(Cl)ccc1OCc1nc(-c2ccncc2)no1	-55.8% (active)
O=S(=O)(/N=C(/Nc1ccccc1)c1ccccc1)c1cccs1	-18.2%
Cc1nc2ccccc2c(=O)n1NC(=O)c1ccc(Cl)c([N+](=O)[O-])c1	-60.1% (active)
Cc1cccc(CN2CCC(CNC(=O)Nc3ccc(F)c(Cl)c3)CC2)c1	-107% (active)
CCCCCOc1ccc(/C=C/C(=O)NCCc2nc3ccccc3[nH]2)cc1OC	-2.9%
Cc1cccc(NC(=O)NC(=S)NC(=O)c2ccccc2)c1	-7.59%
O=C1C=C(c2ccc(Cl)cc2)C(=O)N1Nc1ccccc1	-76.1% (active)
O=C(Cc1ccc(NC(=O)C2CCCN(C(=O)C3CCCCC3)C2)cc1)Nc1cccc(C(=O)N2CCCCC2)c1 (stereo unspecified)	-3.57%
O=C(NCCOc1ccccc1Cl)C(=O)Nc1ccccc1	inactive
CCN(CC)CCN(C(=O)c1cc(Cl)sc1Cl)c1nc2cc3c(cc2s1)OCO3	0%
C[C@H](CO)N1C[C@H](C)[C@@H](CN(C)C(=O)c2cnccn2)Oc2ncc(Br)cc2C1=O	33.8%
CC1(C)CN(CCc2ccccc2)C(=O)[C@H]1CC(=O)Nc1ccc(Br)cc1	0%
COc1cc(/C=N/N2CCN(c3ccccc3)CC2)ccc1OC(C)=O	-4.61%
O=C1NC(O)CCN1C1CC(O)C(CO)O1 (stereo unspecified)	0%
COc1c(C)cc(C(O)c2ncc(-c3cccc(C(F)(F)F)c3)[nH]2)cc1C (stereo unspecified)	-19.6%
CN1CCN(S(=O)(=O)c2cccc(C(=O)Nc3cccc(S(N)(=O)=O)c3)c2)CC1	6.7%
Cc1cccc(NC(=O)C(C)SCc2ccccc2)c1 (stereo unspecified)	58.8%
Cc1cccc(C)c1NC(=S)N1CCCCCC1	5.87%
CC(C)CCNC(=O)c1cccnc1Sc1ccccc1	-7.52%
COc1ccc(-c2oc3ncnc(NCCCO)c3c2-c2ccc(OC)cc2)cc1	-68.8% (active)
CC(C)(C)c1nnc2sc(SCC(O)=C(C#N)c3nc4ccccc4[nH]3)nn2c1=O	20.2%
